Screens as filed in PubChem.
PTK2B oligo ant: antagonists of Pyk2 self-association, primary screen, Q293 cells, FERM NanoBiT luminescence, HTS; active compounds read low; z-score (the deposit names both 25 µM and 10 µM); actives 0.83% (n = 99,000); AID 1347419, 2020;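 active = Z-score of -3 or lower, scaled per plate to the spread of control and sample wells; inactive = z-score above -3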;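 also: negative z-score means lost luminescence so less FERM oligomerization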
CYP2C19 activ: human CYP2C19 activators, primary screen, biochemical, luminescence; Cytochrome P450 2C19 (Homo sapiens), P33261; recombinant CYP2C19, luciferin-H EGE luminescence; active compounds read high; 0 = fully inhibited enzyme, 1 = untreated enzyme; activation factor at 5 µM; 96,000 tested, under 10 active;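 active = activation factor of at least 2 at 5 µM in the primary screen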
CYP2C9 activ: human CYP2C9 activators, primary screen, biochemical, luminescence; Cytochrome P450 2C9 (Homo sapiens), P11712; recombinant CYP2C9, luciferin-H conversion; active compounds read high; factor 1 = untreated enzyme, 0 = blocked; activation factor at 5 µM; actives 1.4% (n = 96,000); AID 1024, 2008;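 active = activation factor of 2 or more for CYP2C9 at a 5 µM dose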
Target sequence (P11712 whole entry, looked up): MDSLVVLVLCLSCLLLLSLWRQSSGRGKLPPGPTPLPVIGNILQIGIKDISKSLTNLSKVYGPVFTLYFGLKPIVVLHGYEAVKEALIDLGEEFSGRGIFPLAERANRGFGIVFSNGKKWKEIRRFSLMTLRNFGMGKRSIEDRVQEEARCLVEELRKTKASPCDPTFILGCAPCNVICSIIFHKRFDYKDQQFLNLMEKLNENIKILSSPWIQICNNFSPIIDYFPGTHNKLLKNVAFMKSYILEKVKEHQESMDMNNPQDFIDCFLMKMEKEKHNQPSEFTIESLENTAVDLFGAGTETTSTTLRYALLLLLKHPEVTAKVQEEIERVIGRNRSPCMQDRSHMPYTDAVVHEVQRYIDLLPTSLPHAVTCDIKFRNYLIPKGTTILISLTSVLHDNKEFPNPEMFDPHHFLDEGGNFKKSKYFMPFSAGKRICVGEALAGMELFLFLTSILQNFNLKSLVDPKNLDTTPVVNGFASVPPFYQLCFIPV
CYP2C9 inh: blockers of cytochrome P450 2C9 activity – biochemical, luminescence, ADME assay, primary screen; CYP2C9 Supersomes, luciferin-H conversion; inhibition, % at 5 µM; actives 20% (n = 96,000);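 active = blocking of liver enzyme CYP2C9 beyond about 50% at 5 µM, limit read from the data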
Cav3 T inh: Cav3.2 calcium influx blockers – cell-based, Fluo-4 calcium fluorescence, FDSS, MLSMR library, primary screen; actives 4% (n = 100,000); Cav3.2-expressing cells; active compounds read low; AID 449739, 2010; B-score at 10 µM; Voltage-dependent T-type calcium channel subunit alpha-1H (Homo sapiens), O95180;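 active = single-dose well whose peak fluorescence ratio is a statistical outlier from its plate by either plate-standardised score or position-corrected B-score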
CYP2C19 inh: blockers of cytochrome P450 2C19 activity – biochemical, luminescence, ADME assay, primary screen; P33261; CYP2C19 Supersomes, luciferin-H EGE luminescence, 30 min; inhibition, % at 5 µM; actives 21% (n = 96,000);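 active = CYP2C19 inhibition above a set limit at 5 µM in the primary screen, cut at about 50% in these data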
Each line names hits and unclear results; the compound was inactive in the other large screens. The list is not random: actives were taken first. Their share in the collection is about 27%.

CC(CCc1ccccc1)NC(=O)C1CCN(C(=O)c2sccc2-n2cccc2)CC1 (centres undefined)	CYP2C9 inh 77.5, CYP2C19 inh 72.0 (no result: PTK2B oligo ant)
O=C1C(NS(=O)(=O)c2cccs2)=C(N2CCN(c3cccc(C(F)(F)F)c3)CC2)C(=O)c2ccccc21	CYP2C9 inh 52
CCOc1cc(C2C(C#N)=C(N)OC(C)=C2C(C)=O)c(Br)c(Br)c1OC(C)C (centres undefined)	Cav3 T inh -5.3 (no result: CYP2C19 activ, CYP2C9 activ, CYP2C9 inh, CYP2C19 inh)
O=C(C1Cc2ccccc2CN1S(=O)(=O)c1cccs1)N1CCCCCC1 (centres undefined)	CYP2C19 inh 82
O=C(NCc1ccc(F)cc1)C1CCCN(S(=O)(=O)c2cccc3nsnc23)C1 (centres undefined)	none
Cc1cc(C(=O)OCC(=O)NCCC(C)C)c2ccccc2n1	CYP2C9 activ 2.4
Cc1ccc(Nc2nc(N)nc(CSc3ncccn3)n2)cc1	none
CC(C)Sc1nnc([C@H](Cc2c[nH]c3ccccc23)NC(=O)OC(C)(C)C)o1	Cav3 T inh -4.1
Cc1ccc(NC(=O)CN(C)Cc2nc3ccccc3c(=O)[nH]2)c(Br)c1	CYP2C9 inh 68.0
CN(C)C(=O)CSc1nc2ccccc2c(=O)[nH]1	none
C=CCn1c(-c2cccs2)nc2ccccc21	CYP2C19 inh 65.5
CCOC(=O)c1c(C)c(C(=O)NC2CCCCCC2)c(C)n1C	none
Cc1nc2cc(CC(=O)O)ccc2o1	none
c1ccc(CCc2nn3c(Cn4cnc5ccccc54)nnc3s2)cc1	none
CC(=O)c1cccc(N(CC(=O)O)S(C)(=O)=O)c1	none
CCCCCCNC(=O)C(C#N)c1nc2ccccc2nc1N1CCOCC1 (centres undefined)	none
Cc1ccc(NC(=O)CN(c2ccccc2F)S(C)(=O)=O)cc1	CYP2C19 inh 76
C=CCc1ccc(OCCOCCOc2ccc(C)cc2[N+](=O)[O-])c(OC)c1	Cav3 T inh -5.45 (no result: CYP2C19 activ, CYP2C9 activ, CYP2C9 inh, CYP2C19 inh)
CC1(C)CC(=O)C2=C(C1)OC(N)=C(C#N)C2c1ccc(OC(=O)N2CCOCC2)cc1 (centres undefined)	CYP2C9 inh 60
O=C(Nc1nc2c(s1)CCCC2=O)c1cnccn1	none
C#Cc1ccc([C@H]2C=C(C(=O)O)O[C@@H](OCCCCO)C2)cc1	none (no result: PTK2B oligo ant, CYP2C19 activ, CYP2C9 activ, CYP2C9 inh, CYP2C19 inh)
CCOC(=O)C1=C(C)NC(=O)NC1c1ccccc1Cl (centres undefined)	none
Cc1ccc(-c2n[nH]c(=S)n2/N=C/C=C\c2ccccc2[N+](=O)[O-])cc1	none (no result: Cav3 T inh)
COc1ccc(-n2nnnc2SCC(=O)Nc2cccc(C)n2)cc1OC	CYP2C9 inh 58
CCOC(=O)C1=C(C)NC(C)=C(C(=O)OCC)C1c1ccccc1/C=C/C(=O)OC(C)(C)C	Cav3 T inh -4 (no result: PTK2B oligo ant, CYP2C19 activ, CYP2C9 activ, CYP2C9 inh, CYP2C19 inh)
c1ccc(OCCn2cnc3ccccc32)cc1	none
CCN1CCN(C(=O)C2CCN(C(=O)c3cc4sccc4n3CC)CC2)CC1	none (no result: PTK2B oligo ant)
COc1ccc(C2=Nn3c(nnc3-c3ccc(OC)cc3)SC2)cc1	CYP2C9 inh 51.5, Cav3 T inh -7.23
CCOC(=O)C(Oc1ccc2c(-c3ccccc3)cc(=O)oc2c1C)c1ccccc1 (centres undefined)	none (no result: CYP2C19 activ, CYP2C9 activ, CYP2C9 inh, Cav3 T inh, CYP2C19 inh)
CCOC(=O)c1ccccc1NC(=O)COc1cc(=O)n(CC)c2ccccc12	PTK2B oligo ant -4.16, CYP2C9 inh 81.3, CYP2C19 inh 80.1
CN(C)c1ccc(C(=O)OCC(=O)NCC2CCCO2)cc1 (centres undefined)	CYP2C19 inh 82.6
Cn1c(CNc2ccccc2O)nc2ccccc21	CYP2C19 inh 69.8 (no result: PTK2B oligo ant)
CCCC(C)NC(=O)c1ccc(C2SCC(=O)N2Cc2ccco2)cc1 (centres undefined)	none
O=c1c2ccccc2nc(-c2ccoc2)n1CCc1ccccc1	CYP2C9 inh 55.9, CYP2C19 inh 58.0
O=C(Nc1cc(S(=O)(=O)N2CCOCC2)ccc1O)c1ccco1	none
CN1CCN(C(=O)C2=C[C@@H](c3coc4ccccc4c3=O)C[C@@H](OCCCCO)O2)CC1	none (no result: PTK2B oligo ant, CYP2C19 activ, CYP2C9 activ, CYP2C9 inh, CYP2C19 inh)
Cn1c(=O)c2c(nc(N3CCN(c4ccccc4)CC3)n2CCCc2ccccc2)n(C)c1=O	none
N#Cc1ccc(NC(=O)Nc2ccc(Cl)cc2)cc1	none
O=C(COC(=O)c1cccs1)c1ccc2c(c1)OCCO2	CYP2C9 inh 87, CYP2C19 inh 83
CCOC(=O)N1CCN(C(=O)c2cccc(OC)c2O)CC1	CYP2C19 inh 57.3
c1csc(CSc2nc3ccccc3s2)c1	none
C=CCSc1nc(N)c(C(=O)Nc2ccccc2OC)cc1C(=O)Nc1ccccc1	CYP2C9 inh 60.9
CCn1c(-c2c[nH]c3ccccc23)n[nH]c1=S	CYP2C9 inh 54
COc1ccccc1/C=C1\S/C(=N/NC(=O)c2cccc(Br)c2)NC1=O	Cav3 T inh -4.24
COc1ccc(CCNS(=O)(=O)c2cccc(C(=O)O)c2)cc1OC	none
CCOc1cc(S(=O)(=O)n2nc(C)cc2C)ccc1F	CYP2C19 inh 73
CC(C)(C)OC(=O)N[C@@H](Cc1ccccc1)[C@H](O)c1ccco1	none (no result: PTK2B oligo ant, CYP2C19 activ, CYP2C9 activ, CYP2C9 inh, CYP2C19 inh)
O=c1c2ccccc2c2c(O)nc(-c3ccccc3)n2n1Cc1ccccc1	CYP2C9 inh 53.9
O=C(COc1cccc(-n2cnnn2)c1)N1CCOCC1	none
Cc1cccc(NC(=O)N2CCC(NC(=O)c3ccccc3C)CC2)c1	none
CC(C)(c1ccccc1)c1ccc(OCCCNCCO)cc1	none
Cc1[nH]c2ccccc2c1C(=O)CN1CCCC1	none
CC(C)(C)n1nnnc1C(c1ccncc1)N1CCCCCC1 (centres undefined)	CYP2C9 inh 73, CYP2C19 inh 83
COC(=O)CSc1nc(C)c(Oc2ccccc2)c(=O)[nH]1	CYP2C19 inh 64
COc1ccc(CCNC(=O)COc2ccc(-c3ccc(C)cc3)cc2)cc1OC	CYP2C9 inh 74.5
CN(C)/C=C/C(=O)c1ccc(Cl)cc1	none
